Screening results as filed in PubChem.
Sampled rows, rich in hits. Any-hit rate of the full collection: about 3.7%.
BJeLR lethal – BJeLR cell viability loss. BJeLR (HRASV12) viability, CellTiter-Glo ATP luminescence, 48 h. inhibition, % (no concentration beside the values). 300,000 tested, 0.17% active; in the data active means inhibition above about 50%; inconclusive means no clear call, values can overlap the other calls
BoNT A protease – blocks Botulinum neurotoxin A light chain protease | multiplex microsphere protease substrate cleavage, flow cytometry | inhibition, % at 10 µM | 360,000 tested, 0.17% active | AID 588499; further: plate controls were buffer without enzyme for full effect and enzyme alone for no effect
Anthrax LF inh2 – blocks Bacillus anthracis lethal factor protease; P15917; multiplex microsphere protease cleavage assay, LF; inhibition, % at 10 µM; 360,000 tested, 0.12% active; further: plate controls were buffer without enzyme for full effect and enzyme alone for no effect
Target sequence (P15917 whole entry, looked up): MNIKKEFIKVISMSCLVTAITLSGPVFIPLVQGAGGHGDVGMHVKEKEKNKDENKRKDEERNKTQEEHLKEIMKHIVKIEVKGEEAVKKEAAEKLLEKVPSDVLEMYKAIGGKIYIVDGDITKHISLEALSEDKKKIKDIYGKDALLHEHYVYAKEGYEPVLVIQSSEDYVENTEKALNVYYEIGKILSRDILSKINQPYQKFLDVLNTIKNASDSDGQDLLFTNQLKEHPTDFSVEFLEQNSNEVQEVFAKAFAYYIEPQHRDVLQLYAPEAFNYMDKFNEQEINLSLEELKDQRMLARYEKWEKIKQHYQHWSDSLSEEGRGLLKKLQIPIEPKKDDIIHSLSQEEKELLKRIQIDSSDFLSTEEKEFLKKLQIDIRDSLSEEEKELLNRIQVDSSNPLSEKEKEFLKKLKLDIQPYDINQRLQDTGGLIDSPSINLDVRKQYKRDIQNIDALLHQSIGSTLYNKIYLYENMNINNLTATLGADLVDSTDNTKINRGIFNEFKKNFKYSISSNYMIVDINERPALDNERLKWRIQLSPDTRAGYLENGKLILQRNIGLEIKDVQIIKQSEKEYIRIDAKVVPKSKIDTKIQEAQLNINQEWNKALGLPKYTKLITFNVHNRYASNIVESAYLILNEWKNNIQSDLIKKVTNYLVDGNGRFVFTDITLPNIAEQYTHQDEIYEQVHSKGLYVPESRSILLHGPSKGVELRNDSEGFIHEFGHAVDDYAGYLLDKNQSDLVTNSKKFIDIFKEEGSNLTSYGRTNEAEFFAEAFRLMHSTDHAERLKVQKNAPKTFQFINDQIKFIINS
Bead autofluor – compound fluorescence in toxin protease inhibitor counterscreen; compound autofluorescence counterscreen, microsphere flow cytometry; hits give high values; fluorescence intensity (concentration not given with the values); 360,000 tested, 3.1% active; AID 624483; in the data active means fluorescence intensity above about 16000; inconclusive means no clear call, values can overlap the other calls
BoNT F protease – BoNT F light chain protease inhibition | Multiplex microsphere protease cleavage assay, flow cytometry | inhibition, % at 10 µM | 360,000 tested, 0.22% active | AID 588497; in the data active means inhibition above about 35%, passing the limit was not always enough; inconclusive means no clear call, values can overlap the other calls; further: plate controls were buffer without enzyme for full effect and enzyme alone for no effect
Vc quorum ag-1 – quorum light induction in luxS cqsA deficient V. cholerae | 350,000 tested, 0.16% active | activation, % at 18.7 µM | V. cholerae BH1578 lux reporter, luminescence, 6 h; in the data active means activation mostly above about 9.7%, no sharp cut-off; inconclusive means no clear call, values can overlap the other calls; inactive means mostly below about 3.7%
Vc quorum ag-2 – quorum light induction in BH1578 reporter strain; shares compounds with Vc quorum ag-1; V. cholerae BH1578 lux reporter, luminescence, 6 h; activation, % at 50 µM; 620 tested, under 10 active; AID 602243; call rule not given here
HeLa 24h tox – HeLa cell viability loss at 24 h. shares compounds with Vc quorum ag-1. CellTiter-Glo ATP luminescence. activity change, negative = cytotoxicity, % at 35 µM. 25 tested, under 10 active;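 active means signal drop with fitted half-maximal concentration at or below twice the highest valid dose; inconclusive means flat curve with 30 to 70% loss, or poor fit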
* hit, by the source's call; i = inactive; ? = inconclusive; . = no result given. Unless noted, no stated cut-off is given here; in the data, active means inhibition above about 30%; inconclusive means no clear call, values can overlap the other calls; inactive means below that.

SMILES | BJeLR lethal | BoNT A protease | Anthrax LF inh2 | Bead autofluor | BoNT F protease | Vc quorum ag-1 | Vc quorum ag-2 | others
O=C(COC(=O)c1cc(Cl)ccc1Cl)NC1CCCC1 | 2 | 3 | -4 | 3207 | 0 | 28* | 29
Cc1c(C(=O)c2ccc(F)cc2F)c2ccccn2c1CCc1ccccn1 | . | 1 | -2 | 4107 | -4 | 12 | 0
CCOc1ccc(S(=O)(=O)N(CCO)CCO)cc1-c1nc2c(C(C)(C)C)nn(C)c2c(=O)[nH]1 | -3 | -1 | -4 | ? | -2 | 12 | 0
Cc1ccc(OCCNC(=O)c2ccc(C)o2)cc1 | . | 0 | 0 | 3751 | 1 | 59* | 105
C=CCOc1c(OC)cc(Cl)cc1C1NC(=O)NC(C)=C1C(C)=O (configuration not stated) | 0 | 0 | 1 | 4439 | -29 | i | .
COc1cc(C(c2c(C)[nH][nH]c2=O)c2c(C)[nH][nH]c2=O)ccc1OC(=O)c1cccc([N+](=O)[O-])c1 | . | 1 | -3 | 2480 | -5 | 12 | .
Cc1noc(C)c1COc1ccc(C(=O)NCC(c2c(F)cccc2Cl)N(C)C)cc1 (configuration not stated) | . | 5 | 1 | 5663 | 12 | 19 | 0
CCOC(=O)c1c(NC(=O)c2cccs2)sc(C)c1CC | -3 | -2 | -2 | 11711 | -7 | 114* | 1
Cc1cccc(-c2nnc(SCc3nc4ccccc4[nH]3)n2Cc2ccco2)c1 | -2 | -1 | 2 | 3164 | 7 | i | .
CC(=O)c1cccc(NC(=O)CSc2nc(=O)n(CCN3CCOCC3)c3c2CCCC3)c1 | -3 | -1 | -2 | 5992 | 5 | 12 | 1
CN1CC(=O)N(CC(=O)Nc2ccc3c(c2)CCC3)C1=O | 6 | 0 | -4 | 4465 | -8 | 36* | 0
CCCOc1ccc(C2C(C(=O)c3ccc(C)o3)=C(O)C(=O)N2CCN2CCOCC2)cc1OC (configuration not stated) | -2 | -1 | 6 | 10167 | 1 | 17* | 200
Cn1nc(C(F)(F)F)c(/C=N/OCc2c(Cl)cccc2Cl)c1Cl | 1 | 0 | -10 | 9967 | -4 | 0 | .
CCn1nnc(NCc2ccc(C)cc2)n1 | . | . | . | . | . | . | . | HeLa 24h tox=10
CC(C)c1ccc(OCC(=O)NC2CCCC2)cc1 | 0 | -1 | -1 | 5327 | -3 | . | i
Cc1cc(C)nc(N2CCCC(C(=O)Nc3nnc(C)s3)C2)n1 (configuration not stated) | 0 | 0 | -2 | 7621 | 9 | 0 | .
O=S1(=O)N[C@H](Cc2ccccc2)COc2cc(N3CCC[C@H]3CO)ccc21 | . | 0 | -17 | 4076 | -13 | . | .
NC(=O)c1cccc(-c2ccnc3c2CC(C(=O)Nc2ccc(Cl)cc2)O3)c1 (configuration not stated) | . | 0 | -1 | 2856 | 3 | 0 | .
COc1cc(SC)ccc1C(=O)OCC(=O)NCC(C)C | 1 | 0 | -1 | 4183 | 3 | 67* | 430
CC1=CNC(=O)CC(C)(C)C1 | . | -1 | -7 | 6500 | -1 | . | .
CCOC(=O)C1CCCN(CC(=O)Nc2c(C(=O)OC)[nH]c3ccc(Br)cc23)C1 (configuration not stated) | 1 | 0 | -5 | 3137 | -3 | -12 | .
CCOc1ccccc1NC(=O)c1ccc(S(=O)(=O)N2CCOCC2)cc1 | -3 | 0 | -4 | 3062 | -8 | 0 | .
CCC(C)n1cnc2c(=O)oc3ccccc3c21 (configuration not stated) | -8 | -1 | -4 | 9275 | -10 | 114* | 21
COCCNc1nc2cc(-c3cccc(Cl)c3)sc2c(=O)n1C | . | 0 | -11 | 4049 | 2 | -1 | .
CCOc1ccc(-c2nnc(-c3cccs3)o2)cc1 | 12 | -1 | -3 | 4323 | -15 | i | .
COc1cc(C(=O)NCCOc2ccc(C)c(C)c2)cc(OC)c1OC | -2 | 0 | -6 | 3386 | -8 | -1 | .
Cc1ccc(C(=O)OCC(=O)NC2CCCC2)cc1 | -9 | 1 | 1 | 3604 | -21 | . | i | HeLa 24h tox=11
CCn1c(CC(=O)Nc2cccc(Cl)c2Cl)nnc1SCCOc1ccc(OC)cc1 | 3 | 0 | 0 | 10814 | -14 | . | i | HeLa 24h tox=7
CN(CC(=O)Nc1ccccc1Cl)C(=O)c1cccc(-n2cccc2)c1 | 11 | -3 | -1 | 6867 | -5 | 14 | 0
